Screening results: PubChem, several laboratories
tim23-1 inh: growth inhibitors of tim23-1 mutant yeast, primary screen, luminescence, uHTS | S. cerevisiae tim23-1 growth, BacTiter-Glo luminescence, 24 h | inhibition, % at 20 µM | hit rate 1.3% among 330,000 | AID 463212, 2010;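 active means growth inhibition of the mutant yeast at or above 50%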;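 further: temperature-sensitive mutant grown at 25 °C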
tim10-1 inh: growth inhibitors of tim10-1 mutant yeast, primary screen, luminescence, uHTS. S. cerevisiae tim10-1 ts strain growth, BacTiter-Glo, 24 h. inhibition, % at 20 µM. hit rate 2.2% among 330,000;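 active means inhibition of at least 40%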;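 further: mutant grown at 25 °C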
EBI2 block: EBI2 receptor antagonists, beta-arrestin recruitment, primary screen, cell-based, luminescence, 7a,25-OHC stimulation, uHTS. 7a,25-OHC stimulated. inhibition, % at 5 µM. hit rate 0.81% among 360,000. AID 651636, 2012; in the data active means inhibition above about 38%;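 further: enzyme fragment complementation signal reports receptor beta-arrestin coupling in cells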
Target sequence (P32249 whole entry, looked up, the tested form may be a part): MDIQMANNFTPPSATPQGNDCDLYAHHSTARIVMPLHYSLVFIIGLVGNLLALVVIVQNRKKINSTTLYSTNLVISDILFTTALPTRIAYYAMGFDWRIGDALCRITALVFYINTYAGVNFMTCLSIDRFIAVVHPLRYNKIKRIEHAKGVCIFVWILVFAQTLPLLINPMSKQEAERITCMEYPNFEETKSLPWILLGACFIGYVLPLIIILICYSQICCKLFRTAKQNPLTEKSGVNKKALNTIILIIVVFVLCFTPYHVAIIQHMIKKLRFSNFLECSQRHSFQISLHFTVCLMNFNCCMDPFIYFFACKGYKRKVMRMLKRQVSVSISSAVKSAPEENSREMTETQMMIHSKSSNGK
TIM10 inh: growth inhibitors of isogenic TIM10 control yeast, primary screen, counter-screen for tim10-1 yeast inhibitor project, luminescence, uHTS; S. cerevisiae TIM10 strain growth, BacTiter-Glo luminescence, 24 h; inhibition, % at 10 µM; hit rate 1.4% among 330,000; AID 463195, 2010;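 active means inhibition of 40% or more at the single tested concentration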;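 further: wild-type TIM10 isogenic control strain grown at permissive 25 °C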
PfHsp90 set2: growth inhibition of PfHsp90-expressing yeast, primary screen, antimalarial PfHsp90 inhibitor project, S. cerevisiae, BacTiter-Glo luminescence, single point, set 2. hit rate 0.32% among 310,000. AID 504621, 2011. inhibition, % at 9.4 µM. BacTiter-Glo ATP, 48 h; yeast lacking PDR1 and PDR3 efflux regulators;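 active means every replicate shows inhibition above about 80%, whatever the replicate mean, limit read from the data; inconclusive means mean inhibition reaches the set limit but some replicate falls short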
SKKanGAS inh: S. pyogenes SKKanGAS growth inhibitors in kanamycin, primary screen, streptokinase expression inhibitor project, SKKanGAS strain, BacTiter-Glo luminescence | 6 h | inhibition, % at 7.5 µM | hit rate 1.3% among 300,000 | AID 1662, 2009;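 active means mean replicate score, as percent of positive control median, at least 50; inconclusive means mean below 50 but one replicate at or above 50; inactive means mean and every replicate below 50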;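 further: strain carries kanamycin resistance gene driven by streptokinase promoter and grows in 40 µg/ml kanamycin; loss of luminescence reflects streptokinase promoter inhibition or plain growth inhibition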
tim10-1 conf: growth inhibitors of tim10-1 mutant yeast, confirmation, single concentration, luminescence, S. cerevisiae | AID 463213, 2010 | inhibition, % at 20 µM | S. cerevisiae tim10-1 ts strain growth, BacTiter-Glo, 24 h | shares compounds with tim10-1 inh | hit rate 56% among 7,400;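 active means inhibition of yeast growth at or above a set limit in either of two repeat tests at 20 µM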;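 further: tim10-1 mutant grown at permissive 25 °C to find synthetic lethal compounds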
TIM10 conf: growth inhibitors of wild-type TIM10 yeast, confirmation, counter-screen for tim10-1 synthetic lethality project, single concentration, luminescence, S. cerevisiae; shares compounds with TIM10 inh; AID 463215, 2010; hit rate 63% among 4,600; S. cerevisiae tim10 strain growth, BacTiter-Glo luminescence, 24 h; inhibition, % at 10 µM;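 active means inhibition of yeast growth at or above a set limit in either of two replicates at 10 µM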; further: this counterscreen used the strain with wild-type TIM10
tim23-1 conf: tim23-1 mutant yeast growth inhibitors, confirmation, luminescence, single concentration. shares compounds with tim23-1 inh. S. cerevisiae tim23-1 growth, BacTiter-Glo luminescence, 24 h. inhibition, % at 20 µM. hit rate 83% among 4,400. AID 463218, 2010;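 active means inhibition above about 39% in either of two replicate wells at 20 µM, limit read from the data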;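 further: temperature-sensitive tim23-1 mutant grown at 25 °C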
Numbers stand for hits; – = inactive; ? = inconclusive; · = no result shown. Sampled rows, rich in hits. Any-hit rate of the full collection: about 4.7%.

SMILES	tim23-1 inh	tim10-1 inh	EBI2 block	TIM10 inh	PfHsp90 set2	SKKanGAS inh	tim10-1 conf	TIM10 conf	tim23-1 conf
Cc1ccc(Nc2nc(Cl)nc(N(C)C#N)n2)cc1	59	50	–	–	–	–	47	·	–
COc1cc2cc(-c3ccc(O)cc3O)nc(C)c2cc1OC	51.4	40.1	–	45.8	–	–	32.1	42.6	55.2
N/C(Cc1cccs1)=N\OC(=O)COc1ccc(Br)cc1Cl	68	58	–	–	–	–	59	·	87
COCCCNC(=O)[C@@H](Cc1ccccc1)NC(=O)CC[C@H]1O[C@@H](n2ccc(=O)[nH]c2=O)[C@H](O)[C@@H]1O	·	·	–	·	·	·	·	·	·
O=C(Nc1cccc(S(=O)(=O)N2CCCC2)c1)c1ccccc1OC(F)F	–	–	–	–	–	–	·	·	·
O=C(NC(=S)Nc1ccccn1)c1cccc([N+](=O)[O-])c1	–	–	–	–	–	–	·	·	·
COc1cc(/C=C(\C#N)C(=O)NCC2CCCO2)ccc1OC(=O)c1ccco1 (configuration not stated)	64	40	–	–	·	·	34	·	53
CC1CCN(C2=NC(=O)/C(=C/c3ccccc3F)S2)CC1	52	46	–	–	–	–	35	·	53
O=C1CN(S(=O)(=O)c2cccc(C(=O)O)c2)c2ccccc2N1	–	–	–	–	–	–	·	·	·
CCOC(=O)c1c(C)oc2c(F)c(F)c(F)c(F)c2c1=O	74	42	–	–	·	–	–	·	48
Oc1ccc2ccccc2c1C1Nc2cccc3cccc(c23)N1	50.2	56.7	–	49.6	–	–	57.9	43.8	69.3
CCOC(=O)C1=CCN(S(=O)(=O)c2ccccc2Br)C1c1cccc(Cl)c1 (configuration not stated)	·	·	–	·	·	·	·	·	·
O=C(Oc1c(Cl)cc(Cl)c2cccnc12)c1ccco1	89	65	–	71	129	85	48	67	72
COc1cccc(-n2cnc3scc(-c4cccs4)c3c2=O)c1	51.7	43.0	–	–	–	–	42.0	·	49.8
O=c1cc(O)c2sc3nc(-c4cccnc4)cc(C(F)(F)F)c3c2[nH]1	–	–	–	–	–	–	·	·	·
O=C(NCc1ccc(F)cc1)C1CCN(S(=O)(=O)c2cccnc2)CC1	–	–	–	–	–	–	·	·	·
Cn1c(SCc2ccc(C#N)cc2)nnc1-c1ccncc1	–	–	–	–	–	–	·	·	·
Cc1ccc(N=Cc2c(C)[nH]n(-c3nc4ccccc4[nH]3)c2=O)cc1	65.3	62.4	–	43.8	91.2	66.0	59.5	–	67.7
Cc1nn(-c2ccccc2)c(NC(=O)c2cccs2)c(-c2ccccc2Cl)c1=O	–	–	–	–	·	–	·	·	·
CC(C)N1C(=O)/C(=C/c2nc3ccccc3c(=O)n2-c2ccccc2)c2ccccc21	60	46	56	47	–	–	40	44	58
O=C(NCCc1ccccc1)c1ccc(NC(=O)C2CC2)cc1	·	·	–	·	–	·	·	·	·
Cc1cccnc1Nc1nc(-c2ccc(O)cc2O)cs1	88.4	43.7	–	–	–	–	–	·	52.5
Cc1sc2nc(SCC(=O)NCc3ccco3)n(C)c(=O)c2c1C	–	–	–	–	–	–	·	·	·
CCCCCc1ccc(CC(=O)Nn2c(C)nc3ccccc3c2=O)cc1	52.3	59.9	–	–	–	–	48.2	·	69.3
CC(=O)Nc1ccc(S(=O)(=O)N2CCC(C(=O)c3ccc(F)cc3)CC2)cc1	–	–	–	–	–	–	·	·	·
SMILES	tim23-1 inh	tim10-1 inh	EBI2 block	TIM10 inh	PfHsp90 set2	SKKanGAS inh	tim10-1 conf	TIM10 conf	tim23-1 conf
CSc1nnc(-c2ccccc2)o1	–	–	–	–	–	–	·	·	·
N#CC1(C#N)[C@@H](C(=O)C23CC4CC(CC(C4)C2)C3)C12CCOCC2	–	57	–	44	–	–	48	–	·
COc1cc(/C=N/NC(=S)NC2CC3CC2C2C=CCC32)ccc1O (configuration not stated)	75	53	45	–	–	–	42	·	62
CCN=C1S/C(=C\c2ccc(Sc3ccc(Cl)cc3)o2)C(=O)N1CC	–	–	–	–	–	–	·	·	·
CC1CCCCC1NC(=O)/C(C#N)=C/c1ccc(OCC(N)=O)cc1 (configuration not stated)	55.5	48.4	–	45.5	–	–	33.0	–	49.7
CCn1nc([N+](=O)[O-])c2c(-c3nc4ccccc4o3)c(N)n(CCCOC)c2c1=O	–	–	–	–	–	–	·	·	·
COc1cc(C(=O)Oc2cc(N)n(S(=O)(=O)c3ccccc3)n2)cc(OC)c1OC	–	–	–	–	–	–	·	·	·
N#Cc1cc(N)ccc1Sc1ccc(Cl)cc1	69	55	–	–	–	–	31	·	48
CCCC[C@@H]1CNC(=O)C(=O)N1CCCCC1CCCCC1	·	·	–	·	·	·	·	·	·
Clc1ccc(-c2n[nH]c3c2CCC3)cc1Cl	59.2	55.8	–	49.4	–	87.7	48.5	56.7	–
CCOC(=O)CC(NC(=O)c1cc2cccc(OC)c2oc1=O)c1ccc(OC)cc1 (configuration not stated)	–	–	–	–	–	–	·	·	·
CC(C)(C)C(=O)O/N=C(\N)Cc1ccc(-c2csnn2)cc1	51	75	–	47	–	–	82	52	–
O=[N+]([O-])c1cnc(Sc2ccncn2)s1	68	47	–	82	103	–	49	95	53
COc1ccc(CCNC(=O)c2cc([N+](=O)[O-])cc([N+](=O)[O-])c2)cc1OC	·	·	–	·	–	–	·	·	·
Cc1ccc(C)c(NC(=S)N/N=C2/CCCCc3ccccc32)c1	56.6	54.3	–	44.6	–	54.7	35.1	–	43.8
COc1ccc(NC(=S)NNC(=O)C2CC2c2ccc(C)cc2)cc1 (configuration not stated)	–	–	–	–	–	–	·	·	·
CSc1ccccc1NC(=S)Nc1cccc(C(F)(F)F)c1	–	–	–	–	–	–	·	·	·
COC1=C(C)C(O)=C(C(=O)/C=C/c2ccccc2)C(=O)C1(C)C	57	44	–	–	–	–	–	·	48
